Test results reported in PubChem BioAssay AID1159580 (chemical genetic matrix, 2015).
Out of some 5,500 compounds screened, about 2,000 (36%) were called active. Inconclusive results (about 18%) are left out. No stated cut-off is given here; in the data, active means normalized growth mostly below about 0.91 (no sharp cut-off); inconclusive means no clear call, values can overlap the other calls; inactive means mostly above about 0.92. The list shows a part of the results.

Experiment: chemical genetic growth profiling, strain panel (AID 1159580);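 further: tested at 20 µM; growth read once vehicle control cultures reached saturation at 30 °C; 1 = growth at the plate median or of vehicle wells; lower values mean less growth of the strain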
Conditions: S. cerevisiae deletion strains, growth OD

Measured: normalized growth

CC(=O)O[C@]1(C(C)=O)CCC2C3C=C(Cl)C4=CC(=O)[C@@H]5C[C@@H]5[C@]4(C)C3CC[C@@]21C (some centres undefined)
inactive: locus YAL021C, strain ccr4, hits give low values 1.06 | locus YAL026C, strain drs2, hits give low values 1.02 | locus YAL030W, strain snc1, hits give low values 1.01 | locus YBL061C, strain skt5, hits give low values 1.01 | locus YBR009C, strain hhf1, hits give low values 0.973 | locus YBR023C, strain chs3, hits give low values 1 | locus YBR171W, strain sec66, hits give low values 1.02 | locus YBR231C, strain swc5, hits give low values 1.03 | locus YBR279W, strain paf1, hits give low values 0.997 | locus YCL011C, strain gbp2, hits give low values 0.99 | locus YCL016C, strain dcc1, hits give low values 0.992 | locus YCL061C, strain MRC1, hits give low values 1.02 | locus YCL069W, strain vba3, hits give low values 1.01 | locus YCR088W, strain abp1, hits give low values 1.01 | locus YDL005C, strain med2, hits give low values 1 | locus YDL040C, strain nat1, hits give low values 1.01 | locus YDR001C, strain nth1, hits give low values 1.01 | locus YDR069C, strain doa4, hits give low values 1.04 | locus YDR137W, strain rgp1, hits give low values 0.968 | locus YDR159W, strain sac3, hits give low values 0.946 | locus YDR195W, strain ref2 1.05 | locus YDR297W, strain sur2, hits give low values 1.02 | locus YDR334W, strain swr1, hits give low values 1 | locus YDR335W, strain msn5, hits give low values 1.01 | locus YDR392W, strain spt3, hits give low values 0.861 | locus YEL003W, strain gim4, hits give low values 1.02 | locus YEL037C, strain rad23, hits give low values 1.02 | locus YEL061C, strain CIN8 (second series), hits give low values 1.01 | locus YER015W, strain faa2, hits give low values 1 | locus YER016W, strain bim1, hits give low values 1.01 | locus YER111C, strain swi4, hits give low values 1.02 | locus YER155C, strain BEM2 (second series), hits give low values 1.05 | locus YFR010W, strain ubp6, hits give low values 1.03 | locus YGL167C, strain pmr1, hits give low values 1.03 | locus YGL173C, strain kem1, hits give low values 1.02 | locus YGL227W, strain vid30, hits give low values 0.997 | locus YGL240W, strain doc1, hits give low values 1.02 | locus YGL253W, strain hxk2, hits give low values 0.973 | locus YHR013C, strain ard1, hits give low values 1.03 | locus YHR027C, strain rpn1, hits give low values 1.01 | locus YHR030C, strain SLT2, hits give low values 1.03 | locus YHR079C, strain IRE1, hits give low values 1.02 | locus YHR142W, strain chs7, hits give low values 0.988 | locus YJL092W, strain hpr5, hits give low values 1.02 | locus YJL095W, strain BCK1 (second series), hits give low values 1.02 | locus YJL095W, strain BCK1, hits give low values 1.02 | locus YJL115W, strain asf1, hits give low values 1.01 | locus YJL129C, strain trk1, hits give low values 1.01 | locus YJL154C, strain vps35, hits give low values 1.01 | locus YJL164C, strain tpk1, hits give low values 0.992 | locus YJL166W, strain qcr8, hits give low values 1.02 | locus YJR066W, strain TOR1, hits give low values 0.997 | locus YKL160W, strain elf1, hits give low values 1.01 | locus YKR026C, strain gcn3, hits give low values 1.01 | locus YKR091W, strain srl3, hits give low values 1.01 | locus YLL001W, strain dnm1, hits give low values 1.02 | locus YLL026W, hits give low values 1.01 | locus YLL041C, strain sdh2, hits give low values 1.01 | locus YLR027C, strain aat2, hits give low values 1.02 | locus YLR113W, strain HOG1, hits give low values 1.03 | locus YLR221C, strain rsa3, hits give low values 0.982 | locus YLR258W, strain gsy2, hits give low values 1.01 | locus YLR262C, strain YPT6 (second series), hits give low values 0.977 | locus YLR320W, strain mms22, hits give low values 0.979 | locus YLR342W, strain FKS1, hits give low values 1.01 | locus YLR357W, strain rsc2, hits give low values 0.999 | locus YLR370C, strain arc18, hits give low values 1.02 | locus YLR384C, strain iki3, hits give low values 1.01 | locus YML120C, strain ndi1, hits give low values 1.02 | locus YMR058W, strain fet3, hits give low values 1.02 | locus YMR125W, strain sto1, hits give low values 1.02 | locus YMR129W, hits give low values 1.01 | locus YMR205C, strain PFK2, hits give low values 0.991 | locus YMR231W, strain pep5, hits give low values 1.01 | locus YNL071W, strain lat1, hits give low values 0.963 | locus YNL183C, strain NPR1, hits give low values 0.986 | locus YNL209W, strain ssb2, hits give low values 0.999 | locus YNL248C, strain rpa49, hits give low values 1.01 | locus YNL322C, strain KRE1 (second series), hits give low values 1.01 | locus YNR049C, strain mso1, hits give low values 1 | locus YOR001W, strain rrp6, hits give low values 1.03 | locus YOR070C, strain gyp1, hits give low values 1 | locus YOR080W, strain dia2, hits give low values 1.02 | locus YOR083W, strain WHI5, hits give low values 0.983 | locus YOR106W, strain vam3, hits give low values 1.01 | locus YOR231W, strain MKK1, hits give low values 1.02 | locus YOR265W, strain rbl2, hits give low values 1.02 | locus YOR270C, strain vph1, hits give low values 0.954 | locus YOR290C, strain snf2, hits give low values 0.995 | locus YPL051W, strain arl3, hits give low values 1.01 | locus YPL078C, strain atp4, hits give low values 1.01 | locus YPL106C, strain sse1, hits give low values 1.04 | locus YPL240C, strain hsp82, hits give low values 1.02 | locus YPL256C, strain CLN2, hits give low values 1.03
